Screening data deposited in PubChem BioAssay by National Center for Advancing Translational Sciences (NCATS).
KCNH2 3.1 inh: KCNH2 3.1 (human) potassium channel inhibition; U2OS KCNH2 3.1, thallium flux FluxOr; stronger effect = lower value; hit rate 0.95% among 340,000; AID 720553; activity change, % (tested at about 1.8 µM);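 active = maximum activity change below -70%; inconclusive = maximum activity change from -70% to -50%; inactive = maximum activity change above -50%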;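 note: thallium influx rate constant from kinetic fluorescence after stimulation buffer; % is set by controls: 0 for no effect and ±100 for the full control effect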
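Channel expression came from 3.1 mutant virus (1.77 x 10^8 /mL) applied to suspended U2OS cells for 4 h. Flux was tracked with FluxOr dye plus Red40 quencher, and kinetic rate constants normalized to controls.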
hERG WT inh: KCNH2 (human, wildtype) channel inhibition. U2OS, BacMam KCNH2, thallium flux FluxOr; stronger effect = lower value. activity change, % at 1.84 µM. hit rate 0.37% among 340,000;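 active = maximum activity change below -70%; inconclusive = maximum activity change between -70% and -50%; inactive = maximum activity change above -50%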; note: % is set by controls: 0 for no effect and ±100 for the full control effect
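U2OS cells transduced with wild-type KCNH2 virus are loaded with FluxOr dye for 45 min, and thallium flux is measured in kinetic reads before and after stimulation buffer. Rate constants are normalized to DMSO controls.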
GLS inh: blocks human kidney-isoform glutaminase activity | Potency, µM (doses to about 45.5 µM), for inactives: at the highest dose activity change, negative = inhibition, usual class: inhibitors | hit rate 0.21% among 410,000 | GLS enzymatic activity, qHTS titration | O94925; note: potency is the fitted concentration of half-maximal effect; % is set by controls: 0 for no effect and ±100 for the full control effect
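Enzyme dispensed in phosphate buffer (45 mM, pH 8.2, 0.02% Tween-20), compounds pinned in, then 1 mM L-glutamine solution and the glutamate oxidase–HRP–Amplex Red mix added; fluorescence read immediately and again after 30 min at room temperature.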
HEK293 tox: cytotoxicity counter-screen for GLP-1 receptor inverse agonists; HEK293 cAMP-luciferase reporter cells, luminescence, 24 h; Potency, µM (titrated, usually from 38.3 µM), inactives show at the highest dose activity change, negative = inhibition, usual class: inhibitors; hit rate 0.13% among 410,000;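 note: loss of luciferase light is scored as toxicity; potency is the fitted concentration of half-maximal effect; % is set by controls: 0 for no effect and ±100 for the full control effect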
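Compound-treated cells are incubated 24 hr at 37 deg C under 5% CO2 after a 12 hour attachment period, then luciferase detection reagent is added and luminescence is measured following 12 min at room temperature; lowered signal indicates toxicity.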
GLP1R ag: agonists of human GLP-1 receptor | P43220 | AID 624172 | HEK293 GLP-1R CRE-luciferase, luminescence, 4-6 h; cells express a hypersensitive GLP-1R form | Potency, µM (highest dose often 45.6 µM), without a hit: at the top dose activation, usual class: activators | hit rate 0.007% among 380,000; note: potency is the fitted concentration of half-maximal effect; % of control where 0% means no effect
Target sequence (P43220 whole entry, looked up): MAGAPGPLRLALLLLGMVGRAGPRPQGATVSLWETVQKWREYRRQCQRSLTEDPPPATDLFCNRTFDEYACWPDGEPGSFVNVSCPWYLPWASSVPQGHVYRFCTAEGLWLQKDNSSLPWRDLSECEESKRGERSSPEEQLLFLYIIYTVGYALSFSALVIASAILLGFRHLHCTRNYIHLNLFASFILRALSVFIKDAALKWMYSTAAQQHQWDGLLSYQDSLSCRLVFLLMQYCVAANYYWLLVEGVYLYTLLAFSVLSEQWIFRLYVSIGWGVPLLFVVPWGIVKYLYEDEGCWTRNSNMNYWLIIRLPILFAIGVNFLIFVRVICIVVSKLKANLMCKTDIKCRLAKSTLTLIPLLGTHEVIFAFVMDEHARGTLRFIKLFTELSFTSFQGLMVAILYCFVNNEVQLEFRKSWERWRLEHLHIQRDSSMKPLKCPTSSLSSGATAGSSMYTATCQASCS
GLP-1R inv ag: acts as inverse agonist at human GLP-1 receptor; P43220; HEK293 GLP-1R CRE-luciferase, luminescence, 24 h; GLP-1R form is constitutively active; hit rate 1.6% among 410,000; Potency, µM (series often up to 38.3 µM), for the others: at the top dose activity change, negative = inhibition, most hits filed as inhibitors; AID 624417; note: potency is the fitted concentration of half-maximal effect; % is set by controls: 0 for no effect and ±100 for the full control effect; nearly all actives have a fitted effect of over 55% in size
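GLP-1R inverse agonism mode: basal reporter luminescence in engineered HEK293 cells measured after one day of compound exposure at 37 deg C, with a 12 min room-temperature detection step.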
An asterisk follows results filed as active; ? = inconclusive; nt = no result given. Sampled rows, rich in hits. Any-hit rate of the full collection: about 2.8%. Unless noted, calls come from the whole dose curve; as a rule, active = well fitted curve in the direction sought with a large enough effect; inconclusive = small, poorly fitted or top-dose-only effect, or another doubt; inactive = no such curve, though single readings can be large; an effect the other way counts as inactive or inconclusive.

SMILES | KCNH2 3.1 inh | hERG WT inh | GLS inh | HEK293 tox | GLP1R ag | GLP-1R inv ag
CCOC(=O)[C@]12Cc3cc(OC)ccc3[C@H]1N(C)C(=O)c1ccccc12 | nt | nt | ? | 4.9% | -3.4% | 19.6%
CN(C)C(=O)Oc1ccc(OCc2nc3ccccc3[nH]2)cc1 | 3.0 | -4.2 | 0.6% | 15.8% | -26.9% | 7.08µM*
COc1ccc(CN2Cc3cnnn3-c3ccccc3C2C#N)cc1 (centres undefined) | -42.3 | 0.7 | 0.8% | ? | -13.0% | 2.82µM*
O=C1CC2OCC=C3CN4CCC56c7ccccc7N1C5[C@H]2[C@H]3C[C@H]46 (some centres undefined) (tested in a mixture with another compound) | nt | nt | 6.0% | nt | 10.8% | nt
CCC(C)C1NC(=O)C2CCCN2C(=O)C(CC(C)C)OC(=O)CCNC(=O)C(C)N(C)C(=O)C(C(C)C)N(C)C1=O (centres undefined) | -20.9 | -4.7 | 0.8% | 4.47µM* | 9.2% | ?
O=[N+]([O-])c1ccc(NC(=S)NCCc2ccc(F)cc2)cc1 | -7.3 | -1.8 | 8.9% | ? | -12.9% | 11.2µM*
CCN1/C(=C/C(C)=C/c2sc3ccccc3[n+]2CC)Sc2ccccc21 | 7.7 | 3.1 | ? | 12.6µM* | -0.6% | ?
CCOC(=O)[C@]12Cc3cc(Cl)ccc3[C@H]1N(CC(=O)OC)C(=O)c1ccccc12 | nt | nt | -1.6% | ? | -13.4% | 7.94µM*
O=[N+]([O-])c1ccc(CNCCc2ccccc2)cc1 | -0.4 | 38.5 | -1.7% | 0.3% | -1.8% | 4.0%
Cc1cccc(C(=O)NC(=S)Nc2cccc3nc(C)ccc23)c1 | 3.6 | -0.8 | 10.8% | ? | 20.8% | ?
COc1ccc(Cn2c(C(=O)O)c(CNCc3ccc(SC)cc3)c3ccc(OC)cc32)cc1 | nt | nt | -8.9% | ? | nt | ?
NNC(=O)c1ccc(O)cc1 | -2.9 | -21.2 | -3.9% | 0.2% | 10.9% | 16.4%
CC(C)C[C@@H](CO)N(Cc1ccccc1)S(=O)(=O)N(Cc1ccccc1)[C@@H](CO)CC(C)C | -5.3 | -0.6 | -5.2% | ? | -2.3% | 2.51µM*
N#CCC(=O)NN | nt | nt | 30.6% | nt | -2.2% | nt
O=C(C[C@@H]1CC[C@@H]2[C@H](COC[C@H](O)CN2Cc2cccc(C(F)(F)F)c2)O1)NCc1ccc(Cl)cc1 | nt | nt | nt | -26.0% | nt | 10µM*
COC(=O)[C@H](Cc1ccccc1)N(Cc1ccccc1)S(=O)(=O)N(Cc1ccccc1)[C@@H](Cc1ccccc1)C(=O)OC | 20.7 | -3.0 | -7.3% | -4.8% | -0.3% | ?
NNC(=O)c1ccc(OCC2CC(c3ccc(Cl)cc3)=NO2)cc1 (centres undefined) | -27.5 | 1.4 | ? | 12.6µM* | 3.1% | 12.6µM*
COc1ccc(S(=O)(=O)N(C)C[C@H]2OCCCC[C@H](C)Oc3ccc(N(C)C)cc3C(=O)N([C@H](C)CO)C[C@@H]2C)cc1 | 6.1 | -41.2 | 30.1% | -9.5% | -4.7% | 9.4%
C[C@@H]1CN([C@H](C)CO)C(=O)c2c(c3ccccc3n2C)-c2ccccc2CO[C@H]1CN(C)Cc1ccc(-c2ccccc2)cc1 | -15.1 | -7.3 | -6.1% | ? | -7.0% | ?
C[C@@H]1CCCCO[C@@H](CN(C)CC2CCCCC2)[C@@H](C)CN([C@H](C)CO)C(=O)c2cc(NS(=O)(=O)c3ccc(Cl)cc3)ccc2O1 | -21.2 | 4.0 | -5.1% | ? | 19.7% | 10µM*
Cc1ccc2c(=O)n3c(nc2c1)C(Cc1ccc(O)cc1)NC(=O)c1cc2ccccc2cc1-3 (centres undefined) | -5.3 | 2.5 | 3.3% | ? | -3.6% | ?
CCOC(=O)[C@]12Cc3cc(Cl)ccc3[C@H]1N(C1CCCCC1)C(=O)c1ccccc12 | nt | nt | 32.4% | ? | -25.5% | 4.47µM*
COc1cc2c(cc1O)[C@@H]1Cc3ccc(OC)c(O)c3CN1CC2 | 6.3 | 2.4 | 14.0% | ? | -4.5% | 10µM*
Cc1ccc(-n2ncc(C(=O)NCCN3CCC(Cc4ccccc4)CC3)c2C2CCN(C(=O)OC(C)(C)C)CC2)cc1 | nt | nt | 5.8% | ? | nt | 10µM*
